This note sets out measurements from publication PMC5540273 (PLoS ONE, 2017).

Some test systems named below: S6K1; SBK1; SGK2; SGK3; SGK; SIK2; SIK; SLK; SNRK; SRC; SRMS; SRPK1; SRPK2; SRPK3; STK16; STK33; STK35.
Common to all, as to conditions: concentration: 1 μM, replicates: in singlicate; n = 1
For test [1], the system named is T1, RSK4(Kin.Dom.1-N-terminal).
T1 construct: gene RPS6KA6

The test system of test [2] is T2, RSK4(Kin.Dom.2-C-terminal).
T2 construct: gene RPS6KA6

The next test relates to T3, SNARK.
T3 construct: gene NUAK2
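Also: KINOMEscan kinase panel screen.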

For the compound `COc1cc(Nc2nccc(N3CCC(NC(=O)Nc4cccc(C(C)=O)c4)C3)n2)cc(OC)c1OC` (stereo not shown) [GSK1379753], the “%Inh” value in test [1] came out at 15%; in test [2], 12%; in the test with S6K1, 19%; in the test with SBK1, 11%; in the test on SGK2, 5%; with SGK3 it was 0%. Also, the “%Inh” value is listed as 0% in the test on SGK; 0% in the test on SIK2; 0% in the test on SIK; 30% in the test on SLK; 21% with SNARK; 0% in the test on SNRK. For the same compound, the “%Inh” value with SRC is 10%; with SRMS it was 0%; with SRPK1 it was 50%; in the test with SRPK2 it was 0%; with SRPK3, 0%; with STK16, 83%. Besides, the “%Inh” value in the test on STK33 and with STK35 was 0% throughout.
Consider `Cl.c1ccc(-c2ccc3c(Nc4ccc5[nH]ncc5c4)ccnc3c2)nc1` [GW440137], for which the “%Inh” value in test [1] is reported as 0%; in test [2] it was 0%; with S6K1 it was 0%; with SBK1 it was 0%; in the test with SGK2, 0%; with SGK3, 21%. Also, the “%Inh” value is reported as 58% in the test on SGK; 0% in the test with SIK2; 0% in the test with SIK; 31% in the test with SLK; 20% in the test on SNARK; 0% with SNRK. In addition, the “%Inh” value came to 33% with SRC; 0% in the test on SRMS; 31% in the test on SRPK1; 0% in the test with SRPK2; 0% in the test on SRPK3; 30% with STK16. Besides, the “%Inh” value with STK33 and in the test with STK35 was 0% in each case.
With `FC(F)(F)c1ccc(/C=C/c2cncnc2Nc2ccc3[nH]c(Cc4ccccc4)nc3c2)cc1` [GW709199], the “%Inh” value (in [1]; in test [2]; with S6K1; with SBK1; in the test with SGK2; in the test with SGK3) was 0% each time. Also, the “%Inh” value in the test on SGK is given as 0%; in the test on SIK2, 4%; with SIK it was 20%; with SLK it was 5%; with SNARK, 45%; with SNRK, 0%. Besides, the “%Inh” value was found to be 1% with SRC; 0% with SRMS; 21% with SRPK1; 56% in the test with SRPK2; 2% in the test with SRPK3; 0% in the test on STK16. In addition, the “%Inh” value with STK33 and with STK35 was 0% throughout.
Take `COc1cc(Nc2ncc3c(C)nc(-c4cc5ccccc5[nH]4)n3n2)cc(OC)c1OC` [GW869516]: the “%Inh” value in test [1] stood at 7%; in test [2], 3%; with S6K1, 0%; in the test on SBK1, 0%; in the test on SGK2, 0%; with SGK3, 1%. Also, the “%Inh” value was 0% in the test with SGK; 29% in the test on SIK2; 20% in the test on SIK; 63% in the test on SLK; 9% in the test on SNARK; 0% in the test with SNRK. The “%Inh” value with SRC stood at 90.1%; with SRMS, 13%; in the test on SRPK1, 9%; in the test with SRPK2 it was 6%; with SRPK3, 19%; with STK16, 86%. The “%Inh” value in the test on STK33 is reported as 10%; in the test on STK35, 0%.
On to `COc1cc(Nc2nccc(N3CCC(NC(=O)c4cc5ccccc5s4)C3)n2)cc(OC)c1OC` (stereo not shown) [GSK1379760], for which the “%Inh” value in [1] is recorded as 0%; in [2], 11%; with S6K1, 17%; in the test with SBK1, 17%; in the test with SGK2, 0%; in the test with SGK3, 10%. The “%Inh” value stood at 11% in the test on SGK; 15% in the test with SIK2; 14% in the test on SIK; 76% with SLK; 20% in the test with SNARK; 0% in the test with SNRK. Further, the “%Inh” value in the test on SRC is given as 21%; with SRMS, 8%; with SRPK1, 61%; with SRPK2, 0%; in the test with SRPK3, 22%; in the test with STK16 it was 10%. The “%Inh” value is given as 0% with STK33 and 9% in the test on STK35.
As to `COC(=O)Nc1nc2cc(Oc3ccc(NC(=O)Nc4cc(C(F)(F)F)ccc4F)cn3)ccc2[nH]1.Cl.Cl` [GW681170], the “%Inh” value was found to be 0% in test [1]; 0% in test [2]; 12% in the test with S6K1; 0% with SBK1; 1% in the test with SGK2; 6% in the test with SGK3. The “%Inh” value in the test on SGK was 12%; with SIK2, 0%; with SIK, 0%; with SLK it was 36%; in the test with SNARK it was 14%; in the test with SNRK, 0%. The “%Inh” value is given as 29% in the test with SRC; 0% with SRMS; 25% with SRPK1; 8% with SRPK2; 0% in the test on SRPK3; 17% in the test on STK16. In addition, the entries for the “%Inh” value with STK33 and with STK35 were 55% and 0%, respectively.
As to `Cn1cc(-c2ccc3c(c2)CCN3C(=O)Cc2cccc(Cl)c2)c2c(N)ncnc21` [GSK2606590], the “%Inh” value is recorded as 0% in [1]; 19% in test [2]; 0% with S6K1; 9% with SBK1; 0% in the test on SGK2; 0% in the test on SGK3. The “%Inh” value in the test with SGK is 0%; in the test with SIK2, 0%; in the test with SIK it was 10%; with SLK it was 67%; with SNARK it was 18%; in the test on SNRK, 0%. Also, the “%Inh” value with SRC amounted to 21%; in the test on SRMS, 0%; with SRPK1, 0%; in the test on SRPK2, 0%; in the test on SRPK3, 11%; with STK16 it was 11%. Moreover, the “%Inh” value in the test with STK33 and with STK35 was 0% each time.
For `C[C@@H](Oc1cc(-n2cnc3cc(-c4ccnc(NCCS(C)(=O)=O)c4)ccc32)sc1C(N)=O)c1ccccc1Cl` [GSK907232], the “%Inh” value was 20% in test [1]; 14% in test [2]; 0% with S6K1; 1% with SBK1; 13% in the test on SGK2; 0% with SGK3. The “%Inh” value with SGK is recorded as 4%; in the test with SIK2, 50%; with SIK, 20%; with SLK, 99%; with SNARK, 95.4%; in the test with SNRK it was 0%. In addition, the “%Inh” value is 48% in the test with SRC; 0% in the test on SRMS; 84% in the test with SRPK1; 0% in the test on SRPK2; 82% in the test on SRPK3; 27% in the test on STK16. The “%Inh” value in the test on STK33 came to 0%; in the test with STK35 it was 15%.
